dFosB activator: activators of delta FosB homodimer, primary screen, biochemical, fluorescence polarization, TAMRA-CDK5 oligo, single point. activation, % at 25 µM. purified delta FosB; percent of positive-control signal above neutral wells. hit rate 0.99% among 340,000. Protein FosB (Mus musculus), P13346;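 active = mean activation above about 17%, with every replicate also reaching it, limit read from the data, passing the limit was not always enough; inconclusive = only one of the two conditions met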
Target sequence (P13346 whole entry, looked up): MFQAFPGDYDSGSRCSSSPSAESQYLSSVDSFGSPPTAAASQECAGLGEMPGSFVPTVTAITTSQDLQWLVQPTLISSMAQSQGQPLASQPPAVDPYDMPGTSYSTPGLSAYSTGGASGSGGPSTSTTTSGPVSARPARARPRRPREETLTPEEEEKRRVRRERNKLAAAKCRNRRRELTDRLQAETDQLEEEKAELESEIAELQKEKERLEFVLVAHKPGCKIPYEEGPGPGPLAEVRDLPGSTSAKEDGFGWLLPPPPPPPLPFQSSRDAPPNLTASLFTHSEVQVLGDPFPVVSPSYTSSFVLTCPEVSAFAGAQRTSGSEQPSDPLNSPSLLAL
NALP1 inh: NALP1 inflammasome inhibitors in reconstituted yeast, colorimetric, S. cerevisiae, triplicate retest. S. cerevisiae NALP1/ASC/caspase-1 growth, X-gal OD620, 72 h. inhibition, % at 10 µM. hit rate 0.61% among 280,000. AID 2071, 2009; in the data active = inhibition mostly above about 24%, no sharp cut-off; inactive = mostly below about 32%
GRIN3A LBD mod: binders of NR3A ligand-binding domain, primary screen, biophysical, differential scanning fluorimetry, uHTS. Glutamate receptor ionotropic, NMDA 3A (GRIN3A) ligand-binding domain. NR3A LBD differential scanning fluorimetry, Tm shift; 0% = protein alone, 100% = glycine-bound protein. Tm shift relative to glycine control, % at 25 µM. hit rate 2.5% among 340,000. AID 1259313, 2017;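 active = melting temperature shift of at least 10% of the positive control shift, at one fixed dose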
UBC13 polyUb: UBC13 polyubiquitin chain formation inhibitors, primary screen, biochemical, TR-FRET, uHTS; Ubiquitin-conjugating enzyme E2 N (Homo sapiens), P61088; inhibition, % at 20 µM; hit rate 0.47% among 330,000; AID 485273, 2010; in the data active = inhibition above about 45%, passing the limit was not always enough; inconclusive = no clear call, values can overlap the other calls
Target sequence (P61088 whole entry, looked up): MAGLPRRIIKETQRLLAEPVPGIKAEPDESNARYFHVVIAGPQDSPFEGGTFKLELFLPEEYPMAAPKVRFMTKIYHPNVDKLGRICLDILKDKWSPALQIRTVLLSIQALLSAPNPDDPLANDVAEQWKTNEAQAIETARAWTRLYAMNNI
CR mimetic SO: reduction of superoxide in aged yeast, primary screen, HTS; hit rate 0.18% among 330,000; S. cerevisiae aged cells, superoxide DHE fluorescence; active compounds read low; superoxide response (% of plate mean), % at 10 µM;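 active = superoxide response under a set limit, about three screen SD below normal, cut at about 65% in these data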;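 note: yeast aged for seven days with compound at 30 °C before DHE staining; 100% = average MFI of all compound-treated wells on the plate with controls excluded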
The depositor's hits bear a star; ? = inconclusive; nt = no result shown. Shown are actives, neighbours in structure and some others; about 4.3% of the full set was active somewhere.

SMILES	dFosB activator	NALP1 inh	GRIN3A LBD mod	UBC13 polyUb	CR mimetic SO
O=C(CCl)Nc1ccc(N=Nc2ccccc2)cc1	2.2	78.5*	0.7	nt	nt
CC(=O)Nc1cccc(/C(C)=N/Nc2nc3ccccc3s2)c1	-3.6	-0.3	30.6*	0.2	86.6
CSC[C@@H]1NC(=S)N(c2ccc(C)cc2)C1=O	-0.6	75.8*	4.7	5.5	101.0
COc1ccc(OC)c2c1sc(=NC(=O)C1CC1)n2C	0.2	2.8	0.5	4.7	99.8
O=C(/C=C/c1ccc(Cl)cc1)Nc1ccc(CN2CCOCC2)cc1	-15.1	20.4	-2.4	1.4	76.2
CCCC(=O)Nc1ccc(NC(=S)NC(=O)c2cccs2)cc1	6.6	7.9	2.4	2.7	95.8
O=C(COC(=O)c1cc(-c2ccccc2)nc2ccccc12)Nc1ccc2c(c1)OCO2	7.6	24.2	12.6*	-4.6	120.5
CCSc1nc2c([nH]c3ccccc32)c(=O)n1C	-1.0	8.0	0.4	1.7	99.7
COc1cc(C(=O)NCCCN2CCCC2=O)cc(Br)c1OCc1ccccc1	-6.6	nt	-1.2	5.8	104.4
C[C@@H]1CN(S(=O)(=O)C(C)(C)C)[C@H](CCO)/C1=C\c1ccccc1	0.7	nt	-1.5	nt	nt
Cc1ccc(OCC(=O)Nc2ccc(S(=O)(=O)N3CCOCC3)cc2)c(C)c1	-4.5	9.0	10.5*	0.1	nt
Cc1ccc(NC(=O)N/C=C/c2ccccc2)cc1	-7.9	8.2	1.0	1.9	79.5
C/C(=N/NC(=O)CNc1ccc(Cl)cc1C)c1ccc(C)cc1	-3.3	1.9	-0.9	2.8	97.3
ON=C(CCc1ccccc1)CCc1ccccc1	3.3	nt	6.4	nt	nt
Cc1coc2c1c(C)cc1oc(=O)c(CC(=O)N[C@@H](C)C(=O)O)c(C)c12	-4.7	-0.6	1.2	9.3	99.0
CC(C)C[C@H](NC(=O)c1[nH]cnc1C(=O)Nc1ccc(CNC(=O)OC(C)(C)C)cc1)C(=O)OCc1ccccc1	-17.9	nt	36.2*	-41.2	91.6
COc1ccc(NS(=O)(=O)c2cccc(C(=O)N/N=C/c3cccs3)c2)cc1	11.5	10.0	-6.3	-14.0	84.4
O=C(COc1ccc(Br)cc1)N1CCc2ccccc21	3.9	15.4	12.5*	1.2	100.2
NS(=O)(=O)c1cccc(NC(=O)c2ccc(NS(=O)(=O)c3cccc([N+](=O)[O-])c3)cc2)c1	5.9	nt	29.8*	-1.1	102.0
CCn1c(=O)n(CC)c2cc(N3CCCC3)c(NC(=O)c3c(F)cccc3F)cc21	-7.5	0.4	0.2	-2.6	102.1
COc1c(C(=O)Nc2nnc(C3CC3)s2)csc1Cl	-1.6	9.8	0.2	0.2	111.9
O=C(N/N=C/c1cn(-c2ccccc2)nc1-c1cc2ccccc2o1)c1c[nH]c2ccccc12	4.6	6.6	19.6*	-8.0	116.0
Cc1ccc(C)c(NC(=O)c2cc(-c3cc(C)ccc3O)n[nH]2)c1	-7.5	33.6	15.0*	1.5	110.7
N#Cc1c2ccc([N+](=O)[O-])cc2[n+]([O-])n1-c1ccccc1	-1.8	nt	nt	-20.2	73.9
C=CCn1c(SCC(=O)NC2CCCC2)nc2sc(C)cc2c1=O	-2.6	nt	20.8*	-10.8	104.7
SMILES	dFosB activator	NALP1 inh	GRIN3A LBD mod	UBC13 polyUb	CR mimetic SO
CC1=NN(c2ccc(C)cc2C)C(=O)C1C(c1ccccc1O)C1C(=O)N(c2ccc(C)cc2C)N=C1C (stereo not given)	-2.8	28.0	-8.5	-17.8	117.7
CCN(CC)c1ccc(C=C2C(=O)OC3(CCCC3)OC2=O)cc1	?	11.3	23.2*	-73.5	84.4
CCN(CC)CCNc1ncnc2c1sc1nc(N3CCCC3)c3c(c12)CC(C)(C)OC3	23.4*	17.2	-0.4	19.9	106.8
COCCn1c(SCC(=O)Nc2cccc(OC)c2)nnc1-c1ccccc1	-4.5	29.6	10.5*	5.7	86.0
O=c1cc(-c2ccccc2)oc2cc(O)cc(O)c12	0.8	nt	-8.3	9.8	81.8
C=CCN(Cc1nc(-c2ccccc2)no1)C(=O)c1ccoc1C	-2.3	6.6	14.1*	3.6	82.8
CCCCn1c(N)c(N(C)C(=O)C2CCCC2)c(=O)[nH]c1=O	-3.0	nt	14.7*	-2.4	99.8
c1ccc(N2CCN(c3nc(NCc4ccco4)c4ccccc4n3)CC2)cc1	45.5*	nt	-4.2	16.2	108.6
COc1ccc(NC(=O)Nc2ccc3[nH]ccc3c2)cc1	nt	nt	34.8*	-1.8	88.5
Cc1ccc(NC(=O)N/C=C/c2ccc(Cl)cc2)cc1	-6.6	2.3	16.4*	-8.3	97.9
COc1ccc(NC(=O)CSc2ncnc3c2sc2ccccc23)c(OC)c1	0.0	18.3	15.5*	7.8	108.5
COc1cc(/C=C2\SC(=S)N(NC(=O)c3ccccc3O)C2=O)ccc1O	7.5	3.9	10.6*	-64.0	122.2
Cc1ccc(CN2C(=O)CCSc3ccc(Cl)cc32)cc1	-10.8	35.5*	-3.8	-3.7	85.9
COCCNC(=S)N/N=C(\C)c1ccc(O)cc1	-26.1	3.4	-6.0	1.7	88.2
COc1ccc(/C=N/NC(=O)c2ccc(O)cc2)cc1CN1CCCc2ccccc21	-1.9	26.3	27.1*	-7.5	87.6
O=C1NC[C@H](Cc2ccccc2)N(CC2CCN(CCCC3CCCC3)CC2)C1=O	0.5	nt	1.2	nt	nt
CCOC(=O)/C(C#N)=C/c1c(Oc2cc(C)cc(C)c2)nc2ccccn2c1=O	-2.0	22.6	14.8*	-4.3	101.2
O=[N+]([O-])c1ccc(N/N=C\c2ccccc2OCc2ccccc2)cc1	-12.6	14.2	20.0*	-103.7	97.2
COc1ccc(C(=O)Nc2c(C(C)(C)C)nn(C)c2C(C)(C)C)cc1	0.7	-0.7	-3.7	4.3	105.7
Nc1ccc(-c2nc3ccc(N)cc3s2)cc1	-8.2	nt	-6.7	16.5	91.5
C=CCn1cc(C(=O)N2CCN(c3ccccc3)CC2)c(=O)c2cc(S(=O)(=O)N3CCCC3)ccc21	-10.2	5.0	-1.4	-3.3	84.2
